Results as given in PubChem BioAssay (NCI).
Several values for one entry are separate records, joined by “and”; a condition that tells them apart may be missing. Equal values may be shown once. The panel holds about 83,000 compounds, 20% with a hit somewhere; the sample as a whole holds those more often.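 Treatment: one concentration, 48 hours, 96-well format. Scoring: percent growth, with anything below 10 considered active.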 Activity calls are given as the source filed them.

Assays:
Experiment in all cases: NCI-60 one-dose screen, 48 h (100 = growth as untreated, 0 = no growth, -100 = all killed)
DU-145 prostate = details: 10 µM unless noted
K-562 leukemia = details: 10 µM unless noted
MALME-3M melanoma = details: 10 µM unless noted
MDA-MB-231 breast = details: 10 µM unless noted
RXF 393 renal = details: 10 µM unless noted
SF-268 CNS = details: 10 µM unless noted
SF-295 CNS = details: 10 µM unless noted
SF-539 CNS = details: 10 µM unless noted
UACC-257 melanoma = details: 10 µM unless noted
M14 melanoma = details: 10 µM unless noted
HCT-15 colon = details: 10 µM unless noted
HT29 colon = details: 10 µM unless noted
SNB-75 CNS = details: 10 µM unless noted
SNB-19 CNS = details: 10 µM unless noted
U251 CNS = details: 10 µM unless noted
PC-3 prostate = details: 10 µM unless noted
SK-MEL-5 melanoma = details: 10 µM unless noted
LOX IMVI melanoma = details: 10 µM
SK-MEL-28 melanoma = details: 10 µM unless noted
UACC-62 melanoma = tested on: UACC-62 melanoma

Measured: growth

COc1cccc(C(=O)O)c1OC
inactive: DU-145 prostate 111% | K-562 leukemia 107% | MALME-3M melanoma 103% | MDA-MB-231 breast 99.2% | RXF 393 renal 115% | SF-268 CNS 105% | SF-295 CNS 87.5% | SF-539 CNS 96.4% | UACC-257 melanoma 97.6% | M14 melanoma 103% | HCT-15 colon 101% | HT29 colon 96.8% | SNB-75 CNS 90.8% | SNB-19 CNS 106% | U251 CNS 98.2% | PC-3 prostate 96.3% | SK-MEL-5 melanoma 104% | LOX IMVI melanoma 99% | SK-MEL-28 melanoma 102%

CN(C)CCOC(=O)Nc1ccc(Cc2ccc(NC(=O)OCCN(C)C)cc2)cc1
inactive: DU-145 prostate 86.3% [100 µM] | MALME-3M melanoma 69.1% [100 µM] | MDA-MB-231 breast 65.8% [100 µM] | RXF 393 renal 32.2% [100 µM] | SF-268 CNS 90.3% [100 µM] | SF-295 CNS 87.6% [100 µM] | HCT-15 colon 63.1% [100 µM] | HT29 colon 14.5% [100 µM] | SNB-75 CNS 89% [100 µM] | SNB-19 CNS 99.6% [100 µM] | U251 CNS 69.4% [100 µM] | PC-3 prostate 60.5% [100 µM] | SK-MEL-5 melanoma 54.8% [100 µM] | SK-MEL-28 melanoma 18.7% [100 µM]
active: K-562 leukemia -30.1% [100 µM] | SF-539 CNS -66.5% [100 µM] | UACC-257 melanoma -61.6% [100 µM] | M14 melanoma -38.6% [100 µM] | UACC-62 melanoma; 10 µM unless noted 1.99% [100 µM]

OCCOc1ccc(-c2cc(-c3ccccn3)nc(-c3ccccn3)c2)cc1
active: DU-145 prostate -10.2% | K-562 leukemia -2.31% | RXF 393 renal 2.52% | SF-539 CNS -6.53% | UACC-257 melanoma 1.35% | M14 melanoma -62.5% | HT29 colon 4.07% | U251 CNS 4.7% | UACC-62 melanoma; 10 µM unless noted -44.8% | LOX IMVI melanoma -29.6%
inactive: MALME-3M melanoma 17.3% | MDA-MB-231 breast 21.4% | SF-268 CNS 15% | SF-295 CNS 14.6% | HCT-15 colon 19.1% | SNB-75 CNS 24.1% | SNB-19 CNS 20.6% | PC-3 prostate 20.1%

S=C(NCc1ccccc1)N1CCC(CCCC2CCN(C(=S)NCc3ccccc3)CC2)CC1
inactive: DU-145 prostate 105% | K-562 leukemia 69.9% | MALME-3M melanoma 104% | MDA-MB-231 breast 99.2% | RXF 393 renal 107% | SF-268 CNS 93% | SF-295 CNS 97.7% | SF-539 CNS 99.1% | UACC-257 melanoma 100% | M14 melanoma 100% | HCT-15 colon 99.8% | HT29 colon 95.9% | SNB-75 CNS 101% | SNB-19 CNS 94.5% | U251 CNS 98.3% | PC-3 prostate 89.5% | SK-MEL-5 melanoma 58.8% | UACC-62 melanoma; 10 µM unless noted 79.1% | SK-MEL-28 melanoma 119%

NC(=O)OCCO
inactive: DU-145 prostate 104% | K-562 leukemia 82.9% | MALME-3M melanoma 84.7% | MDA-MB-231 breast 109% | RXF 393 renal 110% | SF-268 CNS 97.7% | SF-295 CNS 106% | SF-539 CNS 108% | UACC-257 melanoma 95.6% | M14 melanoma 94.6% | HCT-15 colon 108% | HT29 colon 99% | SNB-75 CNS 110% | SNB-19 CNS 108% | U251 CNS 97.4% | PC-3 prostate 98.5% | SK-MEL-5 melanoma 95.4% | UACC-62 melanoma; 10 µM unless noted 100% | LOX IMVI melanoma 94.6% | SK-MEL-28 melanoma 113%

Cc1ccc(C2CCCCC2)cc1Br
inactive: DU-145 prostate 105% | K-562 leukemia 100% | MALME-3M melanoma 100% | MDA-MB-231 breast 97.4% | RXF 393 renal 105% | SF-268 CNS 99.5% | SF-295 CNS 95.5% | SF-539 CNS 101% | UACC-257 melanoma 88.8% | M14 melanoma 98.6% | HCT-15 colon 100% | HT29 colon 95.8% | SNB-75 CNS 98.4% | SNB-19 CNS 95.6% | U251 CNS 88.1% | PC-3 prostate 94% | SK-MEL-5 melanoma 102% | LOX IMVI melanoma 103% | SK-MEL-28 melanoma 101%

C=CC(C)(C)n1cc(C2=C(O)C(=O)C(c3cn(C(C)(C)C=C)c4ccccc34)=C(O)C2=O)c2ccccc21
active: UACC-62 melanoma; 100 µM -85.8% and -96.5%
inactive: DU-145 prostate 92.9% | K-562 leukemia 79.5% | MALME-3M melanoma 90.6% | MDA-MB-231 breast 92.6% | RXF 393 renal 93.2% | SF-268 CNS 74.7% | SF-295 CNS 83.5% | SF-539 CNS 76.6% | UACC-257 melanoma 94% | M14 melanoma 69.9% | HCT-15 colon 84.2% | HT29 colon 99.3% | SNB-75 CNS 67.8% | SNB-19 CNS 80.2% | U251 CNS 82.6% | PC-3 prostate 80.8% | UACC-62 melanoma; 10 µM 100% | LOX IMVI melanoma 97.2%

CC(=O)C[n+]1ccc(C)cc1Sc1ccccc1C
inactive: DU-145 prostate 98.1% | K-562 leukemia 102% | MALME-3M melanoma 102% | MDA-MB-231 breast 89.3% | RXF 393 renal 134% | SF-268 CNS 93% | SF-295 CNS 96.8% | SF-539 CNS 88.5% | UACC-257 melanoma 97.8% | M14 melanoma 90.7% | HCT-15 colon 97.1% | HT29 colon 99.1% | SNB-75 CNS 76% | SNB-19 CNS 91.1% | U251 CNS 93.3% | PC-3 prostate 91.8% | SK-MEL-5 melanoma 92% | LOX IMVI melanoma 86.6% | SK-MEL-28 melanoma 104%
